# The source made the active and inactive calls.
# How the values were obtained:
# Albumin (Bos taurus) = Albumin (Bos taurus) (UniProt P02769); assay: compounds binding labelled BSA control protein – biochemical, small-molecule microarray, Alexa647 label, 635/667 nm fluorescence, artefact control for SMM control protein annotation, profiling panel (AID 1118); settings: BSA-A647 binding, fluorescence 635 nm, higher = more signal;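 also: score merges 667 nm emission intensity and signal-to-noise per printed compound spot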
# Sequence of Albumin (Bos taurus) (P02769 whole entry, looked up): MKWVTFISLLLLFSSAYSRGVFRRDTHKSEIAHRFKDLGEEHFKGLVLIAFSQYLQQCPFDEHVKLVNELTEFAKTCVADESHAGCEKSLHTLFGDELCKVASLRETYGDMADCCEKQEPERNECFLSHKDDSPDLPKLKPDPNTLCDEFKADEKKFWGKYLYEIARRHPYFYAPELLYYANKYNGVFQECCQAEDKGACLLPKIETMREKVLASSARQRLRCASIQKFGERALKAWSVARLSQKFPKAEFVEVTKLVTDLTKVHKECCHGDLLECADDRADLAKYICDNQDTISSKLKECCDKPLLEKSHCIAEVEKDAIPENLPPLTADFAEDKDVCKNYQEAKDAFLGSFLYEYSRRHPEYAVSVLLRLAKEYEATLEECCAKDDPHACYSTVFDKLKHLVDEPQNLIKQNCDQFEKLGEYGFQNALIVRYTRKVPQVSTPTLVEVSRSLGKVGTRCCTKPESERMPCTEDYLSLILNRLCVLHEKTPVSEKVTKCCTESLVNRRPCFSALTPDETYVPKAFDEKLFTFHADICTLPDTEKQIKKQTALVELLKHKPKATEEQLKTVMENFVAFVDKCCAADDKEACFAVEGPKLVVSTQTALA
# [1] = probe aXIP binding to arrayed compounds – biochemical, NeuroSMM set, 635/667 nm fluorescence, primary screen (AID 1119); settings: small-molecule microarray, higher = more signal, called active from +8 up or from −8 down;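 also: probe is the protein aXip251-270 applied at 1 µg/mL to compound-printed slides; binding of probe to printed compounds measured as 667 nm fluorescence plus signal to noise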
# [2] = probe aNOTCH3 binding on compound microarray – biochemical, small-molecule microarray, 635/667 nm fluorescence, primary screen (AID 1120); settings: higher = more signal;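 also: probe is a biotin-tagged antibody raised against NOTCH3 rather than NOTCH3 protein; score merges spot fluorescence near 667 nm with spot signal to noise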
# [3] = probe aNOTCH2 binding on compound microarray – biochemical, small-molecule microarray, 635/667 nm fluorescence, primary screen (AID 1121); settings: higher = more signal;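 also: score merges feature fluorescence read at 667 nm with its signal to noise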
# [4] = molecular target: Carbonic anhydrase 2 (Homo sapiens) (UniProt P00918); assay: compounds binding carbonic anhydrase 2 – biochemical, small-molecule microarray, Alexa647-labelled CAII, profiling panel (AID 1122); settings: CAII-A647 binding fluorescence, higher = more signal
# [5] = COS7 lysate on small-molecule microarray, probe aHis, 635 nm (AID 1123); settings: COS7 cell lysate, fluorescence, higher = more signal;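 also: z-score combines 667nm fluorescence intensity with signal-to-noise per printed compound spot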
# [6] = probe aLAP1 signal on lysate-treated microarray – cell lysate, small-molecule microarray, COS7 lysate, primary screen (AID 1124); settings: probe aLAP1, fluorescence, higher = more signal;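 also: lysate comes from COS7 cells expressing LAP1 and is applied at 0.3 µg/mL; score merges spot fluorescence near 667 nm with signal-to-noise over triplicate slides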
# Sam68 (KHDRBS1) = assay: compounds binding KHDRBS1 protein – biochemical, small-molecule microarray, 635 nm fluorescence, primary screen (AID 1125); settings: higher = more signal;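 also: score merges 667 nm channel intensity with signal to noise over triplicate slides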
# [7] = tested on: Chordin-like protein 2 (CHRDL2); assay: compounds binding chordin-like 2 – biochemical, small-molecule microarray, 635 nm fluorescence, primary screen (AID 1126); settings: fluorescence 635 nm, higher = more signal;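 also: printed compound slides probed with Chrdl2 protein at 4 µg/mL for 1 h at 4 C; score merges 667 nm emission intensity with signal to noise over three replicate slides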
# [8] = molecular target: Concanavalin-A (Canavalia ensiformis) (UniProt P02866); assay: compounds binding concanavalin A lectin – biochemical, small-molecule microarray, Alexa647 label, 635 nm, artefact control for SMM control protein annotation, primary screen (AID 1127); settings: ConA-A647 binding fluorescence, higher = more signal;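 also: z combines 667 nm emission intensity with signal-to-noise across three replicate slides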
# Sequence of Concanavalin-A (Canavalia ensiformis) (P02866 whole entry, looked up): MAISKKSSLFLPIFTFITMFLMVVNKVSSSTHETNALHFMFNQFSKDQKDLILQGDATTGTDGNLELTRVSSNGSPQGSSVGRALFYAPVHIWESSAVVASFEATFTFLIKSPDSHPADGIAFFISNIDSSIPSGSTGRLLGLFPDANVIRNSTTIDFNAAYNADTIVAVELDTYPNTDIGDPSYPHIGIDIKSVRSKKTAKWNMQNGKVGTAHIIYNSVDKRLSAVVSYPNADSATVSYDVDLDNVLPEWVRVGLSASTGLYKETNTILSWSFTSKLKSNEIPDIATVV
# [9] = compounds binding Alexa647 anti-His antibody – biochemical, small-molecule microarray, 635 nm fluorescence, artefact control for SMM control protein annotation, primary screen (AID 1128); settings: higher = more signal;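 also: score merges feature fluorescence with signal-to-noise for each printed compound spot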
# [10] = tested on: Human papillomavirus type 1a E7 protein (residues 1-88); assay: HPV1a E7 small-molecule binders, primary screen, biochemical, small-molecule microarray, residues 1-88, 635 nm (AID 1129); settings: small-molecule microarray binding, fluorescence 635 nm; higher = more signal
# [11] = molecular target: Focal adhesion kinase 1 (Homo sapiens) (UniProt Q05397); assay: PTK2 protein binding on printed compound slides – biochemical, small-molecule microarray, 635/667 nm fluorescence, BSA, DTT, primary screen (AID 1130); settings: 635 nm fluorescence, higher = more signal;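 also: composite of spot emission at 667 nm and signal to noise over triplicate slides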
# Sequence of Focal adhesion kinase 1 (Homo sapiens) (Q05397 whole entry, looked up): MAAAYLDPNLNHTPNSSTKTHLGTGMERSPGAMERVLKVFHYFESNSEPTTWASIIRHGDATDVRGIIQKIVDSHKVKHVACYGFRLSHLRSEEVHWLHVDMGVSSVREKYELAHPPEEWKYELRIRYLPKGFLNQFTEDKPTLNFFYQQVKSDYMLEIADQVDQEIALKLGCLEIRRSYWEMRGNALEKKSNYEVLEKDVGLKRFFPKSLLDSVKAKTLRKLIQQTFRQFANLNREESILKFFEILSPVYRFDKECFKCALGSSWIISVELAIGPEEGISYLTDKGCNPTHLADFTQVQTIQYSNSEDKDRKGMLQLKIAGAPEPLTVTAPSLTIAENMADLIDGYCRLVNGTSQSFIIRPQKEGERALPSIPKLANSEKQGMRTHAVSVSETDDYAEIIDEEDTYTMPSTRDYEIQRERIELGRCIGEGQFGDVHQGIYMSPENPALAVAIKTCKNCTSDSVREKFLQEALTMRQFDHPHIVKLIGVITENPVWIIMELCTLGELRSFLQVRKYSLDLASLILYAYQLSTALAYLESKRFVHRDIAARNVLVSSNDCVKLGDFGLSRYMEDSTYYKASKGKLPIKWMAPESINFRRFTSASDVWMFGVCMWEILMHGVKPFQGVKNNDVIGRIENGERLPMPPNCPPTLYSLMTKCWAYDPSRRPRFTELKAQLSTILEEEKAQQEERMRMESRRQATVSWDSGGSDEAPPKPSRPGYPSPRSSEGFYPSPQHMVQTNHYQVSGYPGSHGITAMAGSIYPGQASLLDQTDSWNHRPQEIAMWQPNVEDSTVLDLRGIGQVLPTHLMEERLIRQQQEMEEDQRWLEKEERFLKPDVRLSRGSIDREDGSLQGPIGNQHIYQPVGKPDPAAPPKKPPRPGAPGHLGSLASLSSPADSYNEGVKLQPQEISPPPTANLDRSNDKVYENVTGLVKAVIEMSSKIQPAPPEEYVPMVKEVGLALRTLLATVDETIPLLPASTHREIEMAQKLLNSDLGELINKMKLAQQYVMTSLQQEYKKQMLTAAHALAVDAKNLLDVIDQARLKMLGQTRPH
# [12] = tested on: Fibrinogen (Alexa647-labelled); assay: Alexa647-fibrinogen binding to printed small molecules – biochemical, small-molecule microarray, 635/667 nm fluorescence, artefact control for SMM control-protein annotation, profiling panel (AID 1131); settings: fibrinogen-A647 binding fluorescence, higher = more signal;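 also: z-score merges 667 nm fluorescence with per-spot signal-to-noise over triplicate slides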
# [13] = molecular target: Follistatin (Homo sapiens) (UniProt P19883); assay: FST protein binding to printed compounds – biochemical, small-molecule microarray, 635/667 nm fluorescence, primary screen (AID 1132); settings: 635 nm fluorescence, higher = more signal
# Sequence of Follistatin (Homo sapiens) (P19883 whole entry, looked up): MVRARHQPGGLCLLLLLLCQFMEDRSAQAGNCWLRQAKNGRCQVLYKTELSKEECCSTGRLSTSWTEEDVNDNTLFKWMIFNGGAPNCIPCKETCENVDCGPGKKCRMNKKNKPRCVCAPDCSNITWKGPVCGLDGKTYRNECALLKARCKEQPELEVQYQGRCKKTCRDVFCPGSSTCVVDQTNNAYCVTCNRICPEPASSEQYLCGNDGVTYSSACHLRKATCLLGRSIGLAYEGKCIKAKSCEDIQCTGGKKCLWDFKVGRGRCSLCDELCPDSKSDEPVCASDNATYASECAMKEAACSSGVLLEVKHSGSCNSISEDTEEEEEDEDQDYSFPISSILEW
# [14] = molecular target: Fibroblast growth factor 2 (Homo sapiens) (UniProt P09038); assay: basic fibroblast growth factor binding to printed compounds – biochemical, small-molecule microarray, 635/667 nm fluorescence, primary screen (AID 1133); settings: FGF2, fluorescence 635/667, higher = more signal
# Sequence of Fibroblast growth factor 2 (Homo sapiens) (P09038 whole entry, looked up): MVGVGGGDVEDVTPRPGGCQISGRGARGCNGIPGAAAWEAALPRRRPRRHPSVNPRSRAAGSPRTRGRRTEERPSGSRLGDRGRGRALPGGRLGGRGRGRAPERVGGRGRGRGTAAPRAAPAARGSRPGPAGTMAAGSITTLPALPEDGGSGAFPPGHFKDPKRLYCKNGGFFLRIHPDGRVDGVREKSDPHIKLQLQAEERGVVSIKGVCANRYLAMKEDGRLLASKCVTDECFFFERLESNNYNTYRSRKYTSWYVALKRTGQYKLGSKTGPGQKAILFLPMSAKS
# [15] = JC-1 mitochondrial potential readout, lung cancer cells – cell-based, A549, JC-1 fluorescence, basal, 24 h, 100 nL, profiling panel (AID 1138); settings: higher = more signal;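 also: A549 lung adenocarcinoma cells under basal conditions with no added stimulus; test concentration not given here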
# Lefty1 = Lefty1 protein binding to printed compounds – biochemical, small-molecule microarray, 635/667 nm fluorescence, primary screen (AID 1139); settings: fluorescence 635/667, higher = more signal
# [16] = tested on: wheat germ agglutinin (Triticum aestivum), Alexa647-labelled; assay: Alexa647-WGA lectin binding to printed small molecules – biochemical, small-molecule microarray, 635/667 nm fluorescence, artefact control for SMM control-protein annotation, profiling panel (AID 1140); settings: WGA-A647 binding, 635 nm fluorescence, higher = more signal;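 also: score merges 667 nm feature emission with signal to noise over triplicate slides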
# [17] = molecular target: Luciferin 4-monooxygenase (Photinus pyralis) (UniProt P08659); assay: inhibition of purified Photinus pyralis luciferase – biochemical, luminescence, purified enzyme, 2006 set, primary screen (AID 1141); settings: purified firefly luciferase, SteadyGlo luminescence, 30 min; higher = more signal, called active from +8 up or from −8 down;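 also: cell-free assay with purified firefly luciferase at 100 ng per well in PBS; test concentration not given here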
# Sequence of Luciferin 4-monooxygenase (Photinus pyralis) (P08659 whole entry, looked up): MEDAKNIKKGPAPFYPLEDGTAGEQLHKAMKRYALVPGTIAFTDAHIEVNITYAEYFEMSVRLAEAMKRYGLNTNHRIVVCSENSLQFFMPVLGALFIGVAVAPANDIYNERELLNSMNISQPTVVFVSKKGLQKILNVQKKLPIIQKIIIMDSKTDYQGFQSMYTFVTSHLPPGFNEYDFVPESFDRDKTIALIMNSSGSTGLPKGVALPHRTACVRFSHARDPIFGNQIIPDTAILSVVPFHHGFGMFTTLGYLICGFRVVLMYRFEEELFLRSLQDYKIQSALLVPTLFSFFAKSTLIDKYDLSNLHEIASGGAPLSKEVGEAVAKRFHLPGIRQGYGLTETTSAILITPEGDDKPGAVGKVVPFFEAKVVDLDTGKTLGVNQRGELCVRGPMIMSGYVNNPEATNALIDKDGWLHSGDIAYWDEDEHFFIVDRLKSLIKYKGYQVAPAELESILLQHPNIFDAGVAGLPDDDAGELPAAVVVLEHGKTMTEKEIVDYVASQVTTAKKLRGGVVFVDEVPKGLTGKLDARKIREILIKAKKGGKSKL
SMILES,composite z-score (Albumin (Bos taurus)),composite Z-score [1],composite z-score [2],composite z-score [3],composite z-score [4],composite z-score [5],composite z-score [6],composite z-score (Sam68 (KHDRBS1)),composite z-score [7],composite z-score [8],composite z-score [9],composite z-score [10],composite z-score [11],composite z-score [12],composite z-score [13],composite z-score [14],z-score [15],composite z-score (Lefty1),composite z-score [16],z-score [17]
CO[C@H]1O[C@H](CO)[C@@H](OC(=O)Nc2ccccc2)[C@@H]2OC(=O)[C@@H](Cc3ccc4ccccc4c3)C/C=C/C[C@H](Cc3ccc4ccccc4c3)C(=O)O[C@@H]12,0.615,1.08 (inactive),-0.0371,-0.146,0.324,1.38,0.313,1.21,0.34,0.983,0.79,1.2,1.12,0.768,0.935,0.477,0.461,0.698,0.807,-1.97 (inactive)
CC(C)CNC(=O)[C@@]1(Cc2ccccc2I)c2ccccc2C(=O)N(Cc2ccccc2C(F)(F)F)[C@H]1c1ccc(CO)cc1,0.212,0.117 (inactive),-0.234,0.0344,0.417,0.959,0.393,0.432,-0.731,-0.0801,0.657,0.0788,-0.287,-0.105,-0.239,-0.217,-0.171,-0.639,0.34,0.654 (inactive)
COc1cc(OC)c(C(O)C2C=CC3C(=O)NC(=O)C3N2Nc2ccccn2)cc1Br (stereo not given),-0.257,0.172 (inactive),-0.0026,-0.0598,0.819,0.973,0.487,0.755,1.02,0.747,2.02,0.683,0.124,0.368,0.573,0.562,0.0938,0.483,0.0687,-1.36 (inactive)
O=C1NC(=O)C2C1C=CC(C(O)c1ccc(I)cc1)N2Nc1ccccn1 (stereo not given),0.898,0.369 (inactive),-0.0677,-0.0026,0.819,2.35,1.48,-0.302,0.37,0.445,2.1,0.134,0.675,0.791,0.367,-0.109,-0.279,-0.19,1.23,-0.759 (inactive)
CCCCN1CC=CC23O[C@@H]4/C=C\CCCOC(=O)C4[C@H]2C(=O)N(CCCO)[C@@H]3C1=O (stereo not given in full),-0.314,0.949 (inactive),-0.229,-0.18,0.939,1.28,1.82,-0.158,-0.824,-1.4,2.36,-0.43,-0.226,-1.73,-0.98,-0.251,0.259,-0.0249,-0.151,0.633 (inactive)
COc1ccc(NC(=O)O[C@H]2[C@H](OC(=O)c3cc4ccccc4[nH]3)[C@@H](OC(=O)c3cc4ccccc4[nH]3)[C@@H](OC)O[C@@H]2CO)cc1,0.144,0.561 (inactive),-0.235,-0.0404,0.541,1.24,0.614,0.156,-0.113,-0.586,1.23,0.359,0.448,0.662,0.752,1.38,0.816,0.194,0.566,-2.09 (inactive)

# — PubChem BioAssay
